G9a block = qHTS Assay for Inhibitors of Histone Lysine Methyltransferase G9a; Histone-lysine N-methyltransferase EHMT2 (Homo sapiens), Q96KQ7; G9a H3K9 monomethylation, AlphaScreen, 2 h; Potency, µM (highest dose often 102 µM), inactives show at the highest dose activity, negative = inhibition, most hits filed as inhibitors; hit rate 8.8% among 350,000; further: on the % scale 0 is the no-effect control and ±100 the full control effect; nearly all actives have a fitted effect of over 75% in size
Target sequence (Q96KQ7 913-1193 limits assumed): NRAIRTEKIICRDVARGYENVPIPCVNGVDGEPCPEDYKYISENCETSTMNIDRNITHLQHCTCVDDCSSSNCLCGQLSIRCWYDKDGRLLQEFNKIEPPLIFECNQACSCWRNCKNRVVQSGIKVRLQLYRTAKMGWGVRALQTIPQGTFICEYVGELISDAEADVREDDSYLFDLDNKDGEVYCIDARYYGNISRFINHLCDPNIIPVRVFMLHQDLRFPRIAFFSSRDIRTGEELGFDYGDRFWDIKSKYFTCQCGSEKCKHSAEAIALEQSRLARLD
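Readings reflect AlphaScreen signal from monomethyl-H3K9 antibody detection. HMT at 20 nM; substrate b-H3K9 500 nM; cofactor SAM 20 uM; 2 h RT reaction; compounds tested as titrations in qHTS with 15 min preincubation.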
BAZ2B block = qHTS Assay for Inhibitors of BAZ2B. Bromodomain adjacent to zinc finger domain protein 2B (Homo sapiens), Q9UIF8. AlphaScreen BAZ2B-H3K14Ac peptide displacement. Potency, µM (titrated, usually from 114 µM), for inactives: at the highest dose activity change, negative = inhibition, hits mostly inhibitors. hit rate 4.4% among 360,000. AID 504333, 2011; further: on the % scale 0 is the no-effect control and ±100 the full control effect; nearly all actives have a fitted effect of over 60% in size
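Inhibition is scored as reduced AlphaScreen emission. The BAZ2B/b-H3(5-23)K14Ac complex (50 nM each) in PBS pH 7.4, 0.01% Tween-20 meets compound (up to 110 uM) for 30 min at RT before bead addition.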
12-LOX inh = Primary qHTS assay for inhibitors of human arachidonate 12S-lipoxygenase (ALOX12): Round 2. Polyunsaturated fatty acid lipoxygenase ALOX12 (Homo sapiens), P18054. purified 12hLO, xylenol orange hydroperoxide absorbance. Potency, µM (doses to about 108 µM), without a hit: top-dose activity change, negative = inhibition, hits mostly inhibitors. hit rate 1.1% among 580,000. AID 1671190, 2021; further: on the % scale 0 is the no-effect control and ±100 the full control effect
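Hydroperoxide product was detected by ferrous iron/xylenol orange as the 573 to 405 nm absorbance ratio. Arachidonic acid at 40 uM (final) was turned over for 30 min at room temperature by 150 nM human 12hLO, pH 7.0 Hepes buffer, after 15 min compound preincubation.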
HP1b chromo inh = HTS for Inhibitors of HP1-beta Chromodomain Interactions with Methylated Histone Tails; Chromobox protein homolog 1 (Homo sapiens), P83916; AlphaScreen HP1-beta / biotin-H3K9me3 peptide binding; Potency, µM (highest dose often 114 µM), inactives show at the top dose activity change, negative = inhibition, most hits filed as inhibitors; AID 540317, 2011; hit rate 0.56% among 390,000; further: nearly all actives have a fitted effect of over 70% in size
Target sequence (P83916 whole entry, looked up): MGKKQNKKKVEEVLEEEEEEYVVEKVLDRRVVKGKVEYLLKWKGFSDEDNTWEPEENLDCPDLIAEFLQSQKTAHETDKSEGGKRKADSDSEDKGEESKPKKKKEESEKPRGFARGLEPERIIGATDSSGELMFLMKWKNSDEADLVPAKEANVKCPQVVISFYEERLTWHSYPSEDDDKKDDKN
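Compound inhibition of the preformed complex between 50 nM HP1-beta and 50 nM biotinylated H3K9me3 peptide was read by AlphaScreen. Buffer was PBS pH 7.4 with 0.01% Tween-20. Incubations ran 30 min at room temperature, with 10 ug/mL donor/acceptor beads.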
JMJD2A Tudor = qHTS Assay for Inhibitors of JMJD2A-Tudor Domain | Potency, µM (top dose mostly 114 µM), without a hit: at the top dose activity change, negative = inhibition, most hits filed as inhibitors | hit rate 4.4% among 390,000 | Lysine-specific demethylase 4A (Homo sapiens), O75164 | AlphaScreen JMJD2A-Tudor / H3K4me3 peptide binding; further: on the % scale 0 is the no-effect control and ±100 the full control effect; nearly all actives have a fitted effect of over 50% in size
PLK1 PBD inh = qHTS for Inhibitors of PLK1-PDB (polo-like kinase 1 - polo-box domain): Primary Screen; Plk1 PBD binding of FITC phosphopeptide, fluorescence polarization; Serine/threonine-protein kinase PLK1 (Homo sapiens), P53350; Potency, µM, without a hit: max response, negative = inhibition, actives largely listed as inhibitors; hit rate 2.8% among 360,000; further: series mostly up to about 57 µM; on the % scale 0 is the no-effect control and ±100 the full control effect; nearly all actives have a fitted effect of over 65% in size
* hit, by the source's call; i = inactive; u = inconclusive; x = no result given; ! = a repeat was not active; [ ] = another dose, or the depositor's remark. An excerpt weighted towards active compounds, which were near 9% of everything screened. The call rests on the fitted dose curve; in most records, active means well fitted curve in the direction sought with a large enough effect; inconclusive means small, poorly fitted or top-dose-only effect, or another doubt; inactive means no such curve, though single readings can be large; an effect the other way counts as inactive or inconclusive. Potency means the concentration at half of the fitted maximal effect.

SMILES | G9a block | BAZ2B block | 12-LOX inh | HP1b chromo inh | JMJD2A Tudor | PLK1 PBD inh
COc1ccc(CCN2CCC(CNC(=O)c3cnn(-c4ccc(C)cc4)c3C3CCN(C(=O)OC(C)(C)C)CC3)CC2)cc1 | -20%[59 µM] | u | 40µM* | 6% | u | x
COc1ccc2c(c1)C1(CCN(C(=O)NC3CCCCC3)C1)C(=O)N2 (stereo unspecified) | x | x | 28% | x | x | x
COCCCN1CCN(c2nnc3n2-c2sc(Br)cc2C(c2ccccc2Cl)=NC3)CC1 | 12% | 5% | -24% | 40% | -4% | -4%
COc1ccc2[nH]c(C)c(CCNCc3cccnc3)c2c1 | u | 20µM* | u | u | 7.1µM* | -9%
Cc1cc(/C=C2\C(=O)NC(=O)N(c3cccc(F)c3)C2=O)c(C)n1-c1cc(C(=O)O)cc(C(=O)O)c1 | x | 45µM* | u | -14% | 79µM* | u
COc1ccc(N2C(=O)NC(=O)/C(=C/c3ccc(N4CCOCC4)cc3)C2=O)cc1 | 50µM* | -6% | -21% | x | x | x
COc1ccc(OCC#CCN2CCNCC2)cc1 | 8.9µM* | 32µM* | u | u | 6.3µM* | -10%
Clc1ccc2[nH]c3c(c2c1)CCNC3 | 79µM* | -26% | -10% | 15% | -18% | -5%
CCOC(=O)C1CCN(/C=C2/C(=O)NC(=O)N(c3ccc(OCC)cc3)C2=O)CC1 | u | -3% | -20% | 41% | -17% | -13%
CN(C)CC#CCOCCOCCC#N | 16%[59 µM] | 9% | 0% | 10% | -10% | -1%
COc1cc(OC)cc(C(=O)Nc2ccc(Br)cc2C(=O)c2ccccc2)c1 | 17%[59 µM] | -3% | 11% | 10% | -21% | -15%
Nc1c(C(=O)NCc2ccco2)c2nc3ccccc3nc2n1Cc1ccccc1 | u | 8% | u | 77% | 24% | -13%
COc1ccc2c(c1)[nH]c1c(C)nccc12 | 13µM*! | u | -16% | 60% | -21% | -17%
Cc1ccc(/C=C2/C(=O)NC(=O)N(CCc3ccc(F)cc3)C2=O)o1 | 34%[0.501 µM] | -30% | u | 23% | -23% | 0.84µM*
CCCCn1c(O)c(C(C)=NCc2ccc3c(c2)OCO3)c(=O)[nH]c1=O | x | 1% | u | -9% | 89µM* | u
COC(=O)CSc1nc2sc3c(c2c(=O)n1C1CCCCC1)CCN(C)C3 | 45µM* | -30% | x | x | x | x
O=C(N/N=C/c1c(O)n(CCc2ccc(F)cc2)c(=O)[nH]c1=O)c1ccncc1 | 123%[59 µM] | 50µM* | 0% | 30% | u | -9%
C[Se]C[C@@H](N)C(=O)O | 4µM* | u | u | -4% | 20µM* | -1%
CCCCCCCCCCCCCCCC[n+]1ccccc1 | -35%[2.33 µM] | x | u | 65% | -9% | 0%
Cn1c(C(=O)NCCOc2ccccc2Cl)cc(=O)n(C)c1=O | -11%[59 µM] | -22% | -16% | 53% | -23% | -11%
CCn1c(P(C)(=O)O)nc2ccccc21 | 4%[59 µM] | -9% | -5% | 4% | u | -13%
O=C1OC(c2ccc([N+](=O)[O-])cc2)=N/C1=C/N1CC2CC(C1)c1cccc(=O)n1C2 (stereo unspecified) | 79µM* | -23% | 0% | 17% | 1% | -19%
CN1[C@@H](CC(=O)c2ccccc2)CCC[C@H]1C[C@H](O)c1ccccc1 | 28%[12.7 µM] | 5% | -15% | 79% | -13% | -16%
CCN(CC)C(=O)c1ccc(NC(=O)COc2ccc(-c3nn(C)c(=O)c4ccccc34)cc2)cc1 | 7% | -10% | -2% | 13% | -3% | 1%
Cc1cccc(OCCn2c(=O)oc3ccc(C)cc32)c1 | 195% | 14% | 13% | 172% | 130% | -9%
SMILES | G9a block | BAZ2B block | 12-LOX inh | HP1b chromo inh | JMJD2A Tudor | PLK1 PBD inh
Cc1nc(-c2cccs2)cc([C@H]2CN3CC[C@H]2C[C@@H]3COC(=O)NC2CCCCC2)n1 | x | x | 3% | x | x | x
CCOC(=O)[C@]12Cc3c(cc(OC)c(OC)c3OC)[C@H]1N(C)C(=O)c1cc(OC)ccc12 | x | x | u | x | x | 13µM*
N#Cc1cccc(NC(=O)Nc2ccc3n(c2=O)C[C@H]2C[C@@H]3CN(C3CCOCC3)C2)c1 | x | x | 16µM* | x | x | x
CC1(C)C(=O)CC[C@]2(C)C3C(=O)C=C4[C@H]5C[C@@](C)(C(=O)O)CC[C@]5(C)CC[C@]4(C)[C@]3(C)CC[C@@H]12 (stereo partly specified) | 18%[12.7 µM] | u | -2% | 17% | -8% | -11%
CN1CC(C(=O)c2ccc(Cl)cc2)C(c2ccccc2)C1 (stereo unspecified) | 45µM* | -16% | u | -9% | -24% | -7%
Cc1ccc(NC(=O)COC(=O)/C=C/c2ccco2)cc1S(=O)(=O)N(C)C | 14µM* | u | -9% | -32% | u | -7%
COc1ccc([N+](=O)[O-])cc1CSc1ccccn1 | x | -31% | u | 38% | -9% | u
CCOc1cc(C=C2C(=O)NC(=S)NC2=O)ccc1O | x | x | -27% | u | 32µM* | 6µM*
CN(C)c1ccc(CN2CCC3(CC2)C(=O)Nc2ccccc23)cc1 | x | x | 7%[6.33 µM] | x | x | x
CN(C)C(CSS(=O)(=O)c1ccccc1)CSS(=O)(=O)c1ccccc1 | x | x | 0.71µM* | x | x | x
c1cn(C2CCCNC2)cn1 (stereo unspecified) | x | x | 30% | x | x | x
Cc1cc(=O)[nH]c(SCc2nc3ccccc3c(=O)n2-c2ccccc2C)n1 | -3% | -17% | u | 39% | -5%[57.1 µM] | -17%
C[C@]12CCC3C(CC[C@H]4CC(O)CC[C@]34C)C1CC/C2=N/NC(=O)c1ccncc1 (stereo partly specified) | 21% | 0% | 11% | 79% | -4% | -10%
COc1ccc(CN2CCCC(C(=O)c3ccc(Cl)cc3)C2)c(O)c1 (stereo unspecified) | x | 3% | u | 55% | -15% | -5%
Cc1cc(C)n(CCC(=O)N2[C@H]3CC[C@@H]2c2cnc(-c4ccccc4)nc2C3)n1 | x | x | 10% | x | x | x
O=P1(c2ccccc2)Nc2ccccc2N1c1ccccc1 (stereo unspecified) | x | x | u | u | 50µM* | 0%

Compound activity (PubChem)
